# Measured values published in PubChem BioAssay AID485367 (National Center for Advancing Translational Sciences (NCATS), 2010).
# Hit rate of the full screen: of about 330,000 compounds, about 560 (0.17%) were called active. Inconclusive results (about 1%) are left out. The call rests on the fitted dose curve; in most records, active means well fitted inhibition curve with a large enough effect; inconclusive means small, poorly fitted or top-dose-only effect, or effect the other way; inactive means flat fitted curve, though single readings scatter. Shown is part of a subset that was picked to be rich in actives.
# Molecular target: ATP-dependent 6-phosphofructokinase (Trypanosoma brucei brucei) (UniProt O15648)
# Sequence (O15648 whole entry, looked up): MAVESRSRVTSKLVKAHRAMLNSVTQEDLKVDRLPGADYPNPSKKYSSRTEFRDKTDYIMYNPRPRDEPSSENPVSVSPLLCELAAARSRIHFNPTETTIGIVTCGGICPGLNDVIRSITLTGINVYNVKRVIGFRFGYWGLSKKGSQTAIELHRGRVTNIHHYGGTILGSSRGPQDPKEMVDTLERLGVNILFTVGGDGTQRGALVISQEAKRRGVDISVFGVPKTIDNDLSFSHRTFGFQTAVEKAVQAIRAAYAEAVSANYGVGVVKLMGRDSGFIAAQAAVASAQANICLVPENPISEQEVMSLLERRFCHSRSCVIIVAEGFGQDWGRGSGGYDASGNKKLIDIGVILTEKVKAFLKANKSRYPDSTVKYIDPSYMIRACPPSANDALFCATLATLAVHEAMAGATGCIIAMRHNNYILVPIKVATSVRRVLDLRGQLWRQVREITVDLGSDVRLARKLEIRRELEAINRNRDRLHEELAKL
# Experiment: qHTS Assay to Find Inhibitors of T. brucei phosphofructokinase; further: nearly all actives have a fitted effect of over 60% in size
# Details: T. brucei PFK, ADP-Glo luminescence; series mostly up to 57.5 µM; activity, negative = inhibition: at the top concentration
# Text: NIH Molecular Libraries Probe Production Network [MLPCN] NIH Chemical Genomics Center [NCGC] Grant: 1 R03 MH092153-01 PI Name: Malcolm Walkinshaw, University of Edinburgh NCGC Assay Overview: Various species of the protozoan family Trypanosomatidae are responsible for a range of serious human diseases in tropical and subtropical areas of the world. […] Many of the disorders caused by trypanosomatids are fatal if left untreated, but most currently used drugs are inefficient and toxic. […] Oxidative metabolism involving the mitochondrial tricarboxylic acid cycle and oxidative phosphorylation are repressed in these parasites, and recent RNA interference (RNAi) experiments have shown that even partial depletion of certain individual glycolytic enzymes can lead to the death of cultured parasites. One such glycolytic enzyme, phosphofructokinase (PFK), catalyzes the formation of fructose-1,6-bisphosphate (F1,6BP) and ADP from fructose-6-phosphate (F6P) and ATP, and in many metabolic circumstances makes an important contribution to the control of flux through the glycolytic pathway. As a specific glycolytic target, PFK is particularly attractive as it catalyzes the first irreversible step in glycolysis, and structural and kinetic studies have shown very substantial and essential differences from corresponding host enzymes, allowing for the discovery of parasite-selective inhibitors. The goal of this screen is to find small-molecule inhibitors of T. brucei PFK using a biochemical assay that measures PFK activity as a function of ADP production. A luminescence-based assay for T. brucei PFK activity has been developed which uses luciferase to detect production of ADP. Traditional luciferase-based nucleotide detection reagents rely on ATP production as a direct substrate for the luciferase reaction; however, PFK catalyzes the transfer of a phosphate from ATP to F6P, resulting in the net depletion of ATP. To directly measure the ADP product of the PFK reaction, we used the ADP-Glo detection kit (Promega), which utilizes two separate reactions to 1) deplete all remaining uncatalyzed ATP and 2) convert all remaining ADP to ATP, which is then detected through a traditional luciferase-coupled reaction. Compounds were screened as a concentration-titration series that ranged from 57 uM to 0.7 nM.
# NCGC Assay Protocol Summary: NCGC Assay Protocol Summary: Substrate buffer was dispensed into white, solid 1536-well plates at 3uL/well in 0.1M triethanolamine (TEA) buffer, pH 8.0, containing final concentrations of 5 mM MgCl2, 0.01% Tween20, 0.5 mM fructose-6-phosphate (F6P) and 0.1mM ATP. Then, 23 nL of compounds or DMSO were delivered to each well using a pin tool. One uL T. brucei PFK (0.1M TEA, 0.01% Tween20, 0.1% bovine serum albumin (BSA) and 1.25nM PFK, final concentrations) was then dispensed, and plates were incubated at room temperature for 45 min. The luminescent detection reagent, ADP-Glo (Promega), was then added in two steps: the first reagent, ADP-Glo (which converts remaining uncatalyzed ATP), was added at 2.5uL/well and incubated for ten minutes at room temperature, and the second component, Kinase Detection reagent (which converts ADP to ATP as a substrate for luciferase-based luminescence), was added immediately after at 5uL/well, followed by one final ten minute room temperature incubation. The plates were measured on a ViewLux plate reader for luminescent signal using a clear filter with a one second exposure. The %Activity was determined from the corrected luminescence values. As no specific T. brucei PFK inhibitors have been identified in the literature, 1x (1.25nM) and 0x PFK enzyme controls (untreated) were included to normalize %Activity of identified inhibitors; 0x enzyme values corresponded to 100%Activity (full inhibition), while 1x PFK enzyme values were used to normalize 0%Activity (no inhibition). Concentration-response curves were fitted to the signals arising from the resulting luminescence. […]
# Potency means the concentration at half of the fitted maximal effect.
Compound,Potency,"activity, negative = inhibition"
O=C(COC(=O)/C=C/c1ccc(OC(F)F)cc1)NC1CCCCC1,,6.89% (inactive)
C=CCn1cc(-c2cccc(C(F)(F)F)c2)cc(C#N)c1=O,,-1.02% (inactive)
CCOc1ccc(N2C(=O)CSC2=NC#N)cc1,,1.09% (inactive)
C/C(=N/N1CCN(Cc2cccc3ccccc23)CC1)c1cccnc1,,6.89% (inactive)
Cc1nc2nc(COc3ccccc3)[nH]n2c(=O)c1C,,3.97% (inactive)
CCCCNC(=O)OCCSCCS(=O)(=O)c1ccc(Cl)cc1,,-7.12% (inactive)
CCN(CC)CCCSc1nc2ccccc2s1,,-6.96% (inactive)
O=S(=O)(NC1CC1)c1ccc(F)c(F)c1,,0.12% (inactive)
CN1CCN(C(=O)c2ccc(NS(=O)(=O)c3ccccc3)cc2)CC1,,-0.0214% (inactive)
CCOC1CS(=O)(=O)CC1OCC (stereo not given),,-1.39% (inactive)
CCN(CC(=O)Nc1cccc(S(=O)(=O)N2CCCCC2)c1)Cc1ccccc1,,3.5% (inactive)
CC(C)(C)NC(=O)NC(=O)COC(=O)Cc1c(F)cccc1Cl,,-0.983% (inactive)
CCC(C)c1ccc(NC(=O)COC(=O)C2CCCC2)cc1 (stereo not given),,-1.93% (inactive)
CC(C)(C)OC(=O)C[C@@H]1C/C=C\C[C@@H](CC(=O)N[C@@H](CO)Cc2ccccc2)C(=O)N2CCC[C@H]2COC1=O,,-0.476% (inactive)
COc1ccc(CNC(=O)C(NS(=O)(=O)c2cccc3nsnc23)C(C)C)cc1 (stereo not given),,-7.82% (inactive)
COc1ccc(Cl)cc1NC(=O)NC(C)C(C)(C)C (stereo not given),,0.905% (inactive)
COC(=O)COc1ccc2c(c1C)O/C(=C\c1ccco1)C2=O,,-12.5% (inactive)
O=C(COC(=O)CNS(=O)(=O)c1ccccc1)NC12CC3CC(CC(C3)C1)C2,,-2.55% (inactive)
Cc1ccc2c(=O)cc(C(=O)NCCc3ccc(S(N)(=O)=O)cc3)oc2c1C,,1.41% (inactive)
CC(C)(C)c1cc(C(=O)NCc2cccnc2)ccn1,,0.81% (inactive)
CCCCC(CC(C)O)c1n[nH]c(=S)n1-c1ccccc1 (stereo not given),,1.94% (inactive)
O=[N+]([O-])c1c(NCCO)cc(Sc2nc3ccccc3s2)c2nonc12,6.01 µM (active),
CC(NC(=O)c1ccc(S(=O)(=O)Nc2ccccc2)cc1)c1ccc(S(N)(=O)=O)cc1 (stereo not given),,4.34% (inactive)
Cc1cc(Nc2cccc(F)c2)n2ncnc2n1,,-1.14% (inactive)
Cc1ccnc(-n2sc3ccccc3c2=O)n1,7.57 µM (active),

Compound,Potency,"activity, negative = inhibition"
Cc1c(Cl)cccc1NC(=O)Nc1ccc(C(=O)N2CCCC2)cc1,,-3.91% (inactive)
O=C(NCc1ccccn1)c1ccc2nc(-c3ccco3)c(-c3ccco3)nc2c1,2.13 µM (active),
Cc1c(CCO)c(=O)n(-c2ccccc2)n1S(=O)(=O)c1ccc(F)cc1,,2% (inactive)
O=C(COC(=O)CCCN1C(=O)c2cccc3cccc(c23)C1=O)NC1CCS(=O)(=O)C1 (stereo not given),,-7.52% (inactive)
Cc1nc(N)nc(SCc2ccc([N+](=O)[O-])cc2)c1N,13.5 µM (active),
CCc1ccc(N(CC)c2ncnc3nc[nH]c23)cc1,,-1.92% (inactive)
CCN(CC(=O)N1CCCC1)S(=O)(=O)c1ccc(F)cc1,,1.92% (inactive)
O=C(CSc1nnc(N2CCOCC2)n1-c1cccc(F)c1)N1CCN(c2ccccn2)CC1,,-1.48% (inactive)
CC1(N2CCOCC2)CC2(O)C(=[N+]1[O-])CCc1nonc12 (stereo not given),,0.181% (inactive)
CC1CCC(NS(=O)(=O)c2ccc3c(c2)n(C)c(=O)c(=O)n3C)CC1 (stereo not given),,1.11% (inactive)
Nc1nnc(SCC(=O)NC2CCCc3ccccc32)s1 (stereo not given),,-3.89% (inactive)
COC(=O)CN1C(=O)N/C(=C/c2ccc(OC)c(C)c2OC)C1=O,,-0.685% (inactive)
Nc1nc(Nc2ccccc2F)nc(NC2CCCCC2)c1[N+](=O)[O-],,-7.16% (inactive)
O=C1CSC(=S)N1c1ccc(Cl)c(Cl)c1,21.3 µM (active),
CCOC(=O)N1CCN(C(=O)CN(C2CCCCC2)S(C)(=O)=O)CC1,,-3.12% (inactive)
CCCN1C2CCCC1CC(NC(=O)NC13CC4CC(CC(C4)C1)C3)C2 (stereo not given),,-1.81% (inactive)
CN(CC(=O)Nc1ccc(F)c(F)c1F)C(=O)C1CC(=O)N(C2CCCC2)C1 (stereo not given),,2.52% (inactive)
CCOc1cc(CNn2c(C)nnc2SCC(=O)NC(C)(C)C)ccc1OCC(=O)NC(C)(C)C,,-0.0385% (inactive)
O=S(=O)(NC1CCN(S(=O)(=O)c2ccc3c(c2)OCCO3)CC1)c1c(F)cccc1F,,-4.77% (inactive)
NC(=O)Nc1ccccc1C(=O)NCCc1ccccc1,,-28.3% (inactive)
COc1cnc(SCc2ccc(Cl)c(Cl)c2)nc1Cl,26.9 µM (active),
O=C(CNS(=O)(=O)c1ccc2ccccc2c1)Nc1ccc(F)c(F)c1F,,-1.12% (inactive)
COC(=O)c1ccc(COc2ccc(/C=C/C(=O)c3ccc(OC)c(CSCC(=O)O)c3)cc2OC)cc1,4.78 µM (active),
NC(=O)c1ncc(C(F)(F)F)cc1Oc1ccc(F)cc1,,2.27% (inactive)
CCOC(=O)c1c(CNCc2ccccc2F)c2sc(C)cc2n1C,,-0.233% (inactive)
